According to paper PMC11062922 (Nature Chemical Biology, 2023):

test system: BTK; set-up: species or system human, MV4-11 + K-562 + COLO205 + SK-N-BE2 + OVCAR-8; conditions: read-out: apparent Kd; compound concentrations:100 nM and 1000 nM (sheet 'Samples'); n = 1

SMILES | potency estimated from few doses
NCCNS(=O)(=O)c1ccc(-c2ccnc3[nH]ccc23)cc1 [GSK977617A] | 642 nM
O=C1NC(=O)C(N2CCc3ccccc32)=C1c1ccccc1Cl [SB-373598] | 124 nM
Cl.Cl.NCC(C(=O)Nc1cc(Br)c(-c2ccnc3[nH]ccc23)s1)c1ccccc1.NCC(C(=O)Nc1cc(Br)c(-c2ccnc3[nH]ccc23)s1)c1ccccc1 (centres unmarked) [GSK1269851A] | 638 nM
CC(C)N1CCC(n2cnc(-c3ccc(F)cc3)c2-c2ccnc(N)n2)CC1 [SB-223132] | 842 nM
CNC(=O)c1ccccc1Nc1nc(Nc2ccc(N3CCOCC3)cc2)ncc1Cl.Cl [GSK1576028A] | 256 nM
CN1C[C@@H]2Cn3c(c(C4=C(c5cn(C)c6ccccc56)C(=O)NC4=O)c4ccccc43)C[C@H]2C1.Cl [RO0320234-001] | 86.7 nM
Cc1ccc2c(-c3ccncc3)c(-c3ccc(F)cc3)nn2c1.Cl [GW461484A] | 801 nM

test system: BUB1; set-up: species or system human, MV4-11 + K-562 + COLO205 + SK-N-BE2 + OVCAR-8; conditions: read-out: apparent Kd; compound concentrations:100 nM and 1000 nM (sheet 'Samples'); n = 1

SMILES | potency estimated from few doses
O=C1NC(=O)C(N2CCc3ccccc32)=C1c1ccccc1Cl [SB-373598] | 1690 nM
Cl.Cl.NCC(C(=O)Nc1cc(Br)c(-c2ccnc3[nH]ccc23)s1)c1ccccc1.NCC(C(=O)Nc1cc(Br)c(-c2ccnc3[nH]ccc23)s1)c1ccccc1 (centres unmarked) [GSK1269851A] | 2170 nM
Cl.NCc1ccc(-c2nc(-c3ccc(Cl)c(O)c3)c(-c3ccncc3)[nH]2)cc1 [SB-476429-A] | 2020 nM
CC(C)N1CCC(n2cnc(-c3ccc(F)cc3)c2-c2ccnc(N)n2)CC1 [SB-223132] | 1670 nM

test system: CAMKK2; set-up: species or system human, MV4-11 + K-562 + COLO205 + SK-N-BE2 + OVCAR-8; conditions: read-out: apparent Kd; compound concentrations:100 nM and 1000 nM (sheet 'Samples'); n = 1

SMILES | potency estimated from few doses
NCCNS(=O)(=O)c1ccc(-c2ccnc3[nH]ccc23)cc1 [GSK977617A] | 1970 nM
O=C1NC(=O)C(N2CCc3ccccc32)=C1c1ccccc1Cl [SB-373598] | 588 nM
Cl.Cl.NCC(C(=O)Nc1cc(Br)c(-c2ccnc3[nH]ccc23)s1)c1ccccc1.NCC(C(=O)Nc1cc(Br)c(-c2ccnc3[nH]ccc23)s1)c1ccccc1 (centres unmarked) [GSK1269851A] | 1310 nM
CC(C)N1CCC(n2cnc(-c3ccc(F)cc3)c2-c2ccnc(N)n2)CC1 [SB-223132] | 940 nM
CN1C[C@@H]2Cn3c(c(C4=C(c5cn(C)c6ccccc56)C(=O)NC4=O)c4ccccc43)C[C@H]2C1.Cl [RO0320234-001] | 1430 nM
Cc1ccc2c(-c3ccncc3)c(-c3ccc(F)cc3)nn2c1.Cl [GW461484A] | 1180 nM
